According to the supplement of paper PMC3334620:
Whole data set: some 33,000 sequences, median “E-score (-0.5 to 0.5)” near -0.054, cut for the highest 2% near 0.39. The entries come from a sample that favours the highest values as a whole.

The sequences below were run against Ylr278c (UniProt Q05854) (assay: PBM E-score (8-mer binding enrichment) (E-score (-0.5 to 0.5)); higher = stronger / more preferred TF binding). Conditions: protein concentration: 200 nM; construct: GST-DNA-binding domain.
Chain of UniProt Q05854 (Q05854 whole entry, the tested form may be a part): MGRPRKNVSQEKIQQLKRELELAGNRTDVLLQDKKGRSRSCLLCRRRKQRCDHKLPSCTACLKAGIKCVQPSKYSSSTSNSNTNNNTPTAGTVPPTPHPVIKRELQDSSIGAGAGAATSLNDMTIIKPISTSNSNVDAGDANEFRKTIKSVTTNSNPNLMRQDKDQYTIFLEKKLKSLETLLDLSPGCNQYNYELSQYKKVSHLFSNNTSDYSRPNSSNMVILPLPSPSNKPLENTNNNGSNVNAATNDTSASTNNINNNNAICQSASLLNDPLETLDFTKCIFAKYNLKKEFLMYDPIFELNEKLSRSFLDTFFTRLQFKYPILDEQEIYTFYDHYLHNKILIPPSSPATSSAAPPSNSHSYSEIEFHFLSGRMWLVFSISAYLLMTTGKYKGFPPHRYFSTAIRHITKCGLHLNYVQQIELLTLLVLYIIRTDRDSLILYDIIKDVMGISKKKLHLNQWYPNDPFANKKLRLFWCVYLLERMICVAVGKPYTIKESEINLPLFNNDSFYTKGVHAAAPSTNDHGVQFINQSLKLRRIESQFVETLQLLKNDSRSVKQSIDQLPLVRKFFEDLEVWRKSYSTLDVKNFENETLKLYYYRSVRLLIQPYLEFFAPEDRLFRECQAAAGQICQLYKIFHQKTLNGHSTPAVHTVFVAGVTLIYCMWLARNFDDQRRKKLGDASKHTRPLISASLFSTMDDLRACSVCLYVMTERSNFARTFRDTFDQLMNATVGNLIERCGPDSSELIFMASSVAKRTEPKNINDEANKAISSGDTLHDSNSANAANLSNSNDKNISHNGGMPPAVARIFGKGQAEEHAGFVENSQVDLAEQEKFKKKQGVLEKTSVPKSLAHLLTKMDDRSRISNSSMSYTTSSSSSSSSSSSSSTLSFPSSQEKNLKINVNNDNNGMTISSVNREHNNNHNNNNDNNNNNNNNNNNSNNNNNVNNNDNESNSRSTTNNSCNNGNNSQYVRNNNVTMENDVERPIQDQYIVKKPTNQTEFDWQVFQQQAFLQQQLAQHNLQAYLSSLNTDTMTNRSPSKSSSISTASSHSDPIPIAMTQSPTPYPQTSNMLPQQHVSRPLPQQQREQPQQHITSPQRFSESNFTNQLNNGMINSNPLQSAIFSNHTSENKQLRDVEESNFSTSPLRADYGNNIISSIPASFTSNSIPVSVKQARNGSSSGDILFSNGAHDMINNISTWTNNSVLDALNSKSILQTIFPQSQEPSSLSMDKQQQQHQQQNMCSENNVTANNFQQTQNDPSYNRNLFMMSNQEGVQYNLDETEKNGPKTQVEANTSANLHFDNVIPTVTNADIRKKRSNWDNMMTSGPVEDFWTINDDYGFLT
Description: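 Universal 'all 10-mer' protein binding microarrays (Agilent AMADID 015681) probed with GST-tagged S. cerevisiae TFs (full-length or DBD) made by in vitro transcription/translation (PURExpress), about 100-200 nM. Bound TF was detected with fluorescent anti-GST. Each ungapped 8-mer (which stands for itself and its reverse complement) is scored by the PBM enrichment score (E-score), a modified Wilcoxon-Mann-Whitney statistic from -0.5 to +0.5, computed with the Universal PBM Analysis Suite. Scale: above 0.35 generally sequence-specific binding.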
In the case of GCCCGGGA, the “PBM E-score” value is reported as 0.341. With CGACTGCC the “PBM E-score” value was 0.0706. AAACCGGT was tested, and the “PBM E-score” value was 0.204. For CAGTCGAA, the “PBM E-score” value was -0.212. With ATCCGGGC the “PBM E-score” value was 0.406. GAGAGTTA was tested, and the “PBM E-score” value was -0.158. ATGTTCCA was tested, and the “PBM E-score” value was -0.162. With AATGAACG the “PBM E-score” value was -0.131. With ATGTTAGC the “PBM E-score” value was -0.0158. For ATAGATGG, the “PBM E-score” value was -0.132. CATGCGGA was tested, and the “PBM E-score” value was 0.317. For CGGAGTAA, the “PBM E-score” value was 0.468. CGTTCGGC was tested, and the “PBM E-score” value was 0.235. With AGACAGTC the “PBM E-score” value was -0.129. In the case of GAGACTAC, the “PBM E-score” value is reported as 0.0263. AGGGCCCA was tested, and the “PBM E-score” value was 0.00775. In the case of GAAATGAC, the “PBM E-score” value is reported as -0.0184. For AAGTTACT, the “PBM E-score” value was 0.0192. With CGGACGAA the “PBM E-score” value was 0.332. In the case of AATATCCA, the “PBM E-score” value is reported as 0.0239. In the case of GCTCTCCC, the “PBM E-score” value is reported as -0.0961. In the case of CGTCGGAA, the “PBM E-score” value is reported as 0.43. In the case of AAAATTAT, the “PBM E-score” value is reported as 0.214. With TTAAAAAA the “PBM E-score” value was -0.12. For AATCTATG, the “PBM E-score” value was -0.0536. AAGTCCTA was tested, and the “PBM E-score” value was 0.0365. In the case of AACTGCCA, the “PBM E-score” value is reported as -0.249. AAGAAAGA was tested, and the “PBM E-score” value was -0.0469. TCTCGGAA was tested, and the “PBM E-score” value was 0.414. With GACTAAAC the “PBM E-score” value was -0.0103. With ATTCCGGG the “PBM E-score” value was 0.443. In the case of CGGACCGC, the “PBM E-score” value is reported as 0.392. AACCTCCC was tested, and the “PBM E-score” value was 0.0351. In the case of ATCAGCGG, the “PBM E-score” value is reported as 0.29. With GCCTAGCA the “PBM E-score” value was -0.245. For CGCGGACC, the “PBM E-score” value was 0.386. In the case of CACTTGCC, the “PBM E-score” value is reported as 0.0403. In the case of CTCGGAGC, the “PBM E-score” value is reported as 0.431. With CCAGTCCC the “PBM E-score” value was -0.0319. For ACGTCTTA, the “PBM E-score” value was -0.241. For AAGGAGTA, the “PBM E-score” value was -0.0326. GTACCAGA was tested, and the “PBM E-score” value was -0.28. ACCCGGAA was tested, and the “PBM E-score” value was 0.394. For ACGGAGCA, the “PBM E-score” value was 0.344. With GGTTCCGA the “PBM E-score” value was 0.384. In the case of TGTCGGAA, the “PBM E-score” value is reported as 0.384. ATTGTCCC was tested, and the “PBM E-score” value was 0.0603. With AGTTCACC the “PBM E-score” value was 0.126. With CCCGGAGG the “PBM E-score” value was 0.439. GAGGGAGA was tested, and the “PBM E-score” value was -0.145. For GCGGACAA, the “PBM E-score” value was 0.398. With CCCCGGCG the “PBM E-score” value was 0.348. GAAGCCAA was tested, and the “PBM E-score” value was 0.0199. In the case of CGCCGGAG, the “PBM E-score” value is reported as 0.459. For ATCCGTGA, the “PBM E-score” value was 0.244. For ATAGAGAG, the “PBM E-score” value was -0.283. In the case of CCTAAGAA, the “PBM E-score” value is reported as -0.261. With ACTCGGCG the “PBM E-score” value was 0.256. With GGGAACAA the “PBM E-score” value was 0.0828. With CACCGAGA the “PBM E-score” value was 0.034. GTCTAAAC was tested, and the “PBM E-score” value was 0.0271. For CTCCGGTA, the “PBM E-score” value was 0.47. AGTTCATA was tested, and the “PBM E-score” value was -0.0477. For ACTGTGGC, the “PBM E-score” value was -0.32. For CACACCCA, the “PBM E-score” value was -0.107. With GCACTCGC the “PBM E-score” value was 0.0715. With AATATTGT the “PBM E-score” value was 0.0529. For GATTCTAC, the “PBM E-score” value was 0.107. CACGGATA was tested, and the “PBM E-score” value was 0.196. In the case of AACGGAGT, the “PBM E-score” value is reported as 0.448. For TAGCCACA, the “PBM E-score” value was -0.289. In the case of AAATGCCA, the “PBM E-score” value is reported as -0.131. In the case of TATCCTCA, the “PBM E-score” value is reported as -0.0486. With CGCCGATA the “PBM E-score” value was 0.37. For GCCGGCGA, the “PBM E-score” value was 0.385. AATCCGTG was tested, and the “PBM E-score” value was 0.26. In the case of ATTCTCCC, the “PBM E-score” value is reported as 0.0768. With ACAGTCAT the “PBM E-score” value was -0.24. In the case of CGGAGGAG, the “PBM E-score” value is reported as 0.417. With ACGGAGCG the “PBM E-score” value was 0.396. ATCCGGAT was tested, and the “PBM E-score” value was 0.452. In the case of GGGCTCAA, the “PBM E-score” value is reported as -0.00819. In the case of TGGAGACA, the “PBM E-score” value is reported as -0.227. For GAAACTCC, the “PBM E-score” value was 0.399. For CACCGAAC, the “PBM E-score” value was 0.102. In the case of TAACAACA, the “PBM E-score” value is reported as -0.124. With AGGAGGAA the “PBM E-score” value was -0.165. GCCGCCGA was tested, and the “PBM E-score” value was 0.338. With CGGAGGTA the “PBM E-score” value was 0.426. For CCGTTCCA, the “PBM E-score” value was 0.0158. ATATGCTA was tested, and the “PBM E-score” value was -0.0729. In the case of AGGCTCCG, the “PBM E-score” value is reported as 0.39. With ATTCCTGC the “PBM E-score” value was 0.0732. For ACAGGAGA, the “PBM E-score” value was -0.0277. In the case of CACCGACC, the “PBM E-score” value is reported as 0.192. In the case of CAAGTATC, the “PBM E-score” value is reported as -0.152. CGGACTTA was tested, and the “PBM E-score” value was 0.452. TACTCGGA was tested, and the “PBM E-score” value was 0.342. In the case of CGATTTTC, the “PBM E-score” value is reported as 0.153. In the case of AAAAGAGA, the “PBM E-score” value is reported as -0.223. ATCTGTGG was tested, and the “PBM E-score” value was -0.141. For ATTCCCGA, the “PBM E-score” value was 0.338. For ATGCTAGC, the “PBM E-score” value was 0.00697. With AGGCGGGG the “PBM E-score” value was 0.221. With GAGGAGCC the “PBM E-score” value was -0.0931. With CCGGAAAG the “PBM E-score” value was 0.319. GGGAGAAA was tested, and the “PBM E-score” value was 0.0906. For CCAGTAGC, the “PBM E-score” value was 0.181. For TAACCGTA, the “PBM E-score” value was -0.0936. With CGGTCCGA the “PBM E-score” value was 0.455. With GTACTGGA the “PBM E-score” value was -0.156. In the case of TATGTAAA, the “PBM E-score” value is reported as 0.0517. CGAACTCA was tested, and the “PBM E-score” value was -0.0578. TACGGAGA was tested, and the “PBM E-score” value was 0.386. CGTCCAGC was tested, and the “PBM E-score” value was -0.233. CAACTCCA was tested, and the “PBM E-score” value was 0.0206. CTAGGCAA was tested, and the “PBM E-score” value was -0.0858. GCCGCGGA was tested, and the “PBM E-score” value was 0.409. In the case of AGGAGAAC, the “PBM E-score” value is reported as -0.00067. CCGGGAAG was tested, and the “PBM E-score” value was 0.334. In the case of AACCGGTG, the “PBM E-score” value is reported as 0.282. GGGACGGA was tested, and the “PBM E-score” value was 0.369. ACCGGAAC was tested, and the “PBM E-score” value was 0.428. For CTCCTCAC, the “PBM E-score” value was -0.185. ACAGACTC was tested, and the “PBM E-score” value was -0.109. For CTTCGCAC, the “PBM E-score” value was -0.164. AGTTCCGC was tested, and the “PBM E-score” value was 0.383. With CGCCGGCC the “PBM E-score” value was 0.367. In the case of GGCGGATA, the “PBM E-score” value is reported as 0.293. In the case of AGCGTCTG, the “PBM E-score” value is reported as -0.136. With CATAGCCA the “PBM E-score” value was -0.115. For ATCCGTTC, the “PBM E-score” value was 0.183. In the case of CAGGAGTC, the “PBM E-score” value is reported as 0.055. For TAGGAGAA, the “PBM E-score” value was -0.134. In the case of CATTGGGA, the “PBM E-score” value is reported as -0.198. For AATCGGAG, the “PBM E-score” value was 0.466. CAGAGGAC was tested, and the “PBM E-score” value was -0.187. CTCTTTTC was tested, and the “PBM E-score” value was -0.0672. GGGATGCA was tested, and the “PBM E-score” value was -0.0857. For AATCCGCG, the “PBM E-score” value was 0.323. With GCGGTGAC the “PBM E-score” value was 0.0764. For TCAAAGCA, the “PBM E-score” value was -0.174. With CCGGATAA the “PBM E-score” value was 0.417. For CGCCAGAC, the “PBM E-score” value was -0.153. With AGAGCGGA the “PBM E-score” value was 0.254. In the case of CATCCGCA, the “PBM E-score” value is reported as 0.191. For ATCCGATG, the “PBM E-score” value was 0.323. For AACAGTTC, the “PBM E-score” value was -0.0219. With CGTCCAAA the “PBM E-score” value was 0.14. With TCCGGTAA the “PBM E-score” value was 0.44. In the case of CCCCTTAG, the “PBM E-score” value is reported as 0.0521. In the case of AAAATGGT, the “PBM E-score” value is reported as 0.184. With ACATCAAC the “PBM E-score” value was 0.05. In the case of AACCCGGT, the “PBM E-score” value is reported as 0.304. In the case of CATCCACG, the “PBM E-score” value is reported as -0.153. For GAAACTGC, the “PBM E-score” value was 0.176. With CTCCTTTA the “PBM E-score” value was -0.132. In the case of CGATTCCA, the “PBM E-score” value is reported as 0.056. GACTGCTA was tested, and the “PBM E-score” value was -0.277. In the case of CATCGCAA, the “PBM E-score” value is reported as -0.28. In the case of AGGACCGC, the “PBM E-score” value is reported as 0.227. In the case of AGTGGGAG, the “PBM E-score” value is reported as -0.221. With CCCGGGAA the “PBM E-score” value was 0.348. With GTATCGCA the “PBM E-score” value was -0.0427. For GATTTCTA, the “PBM E-score” value was 0.238. In the case of AGGATCCC, the “PBM E-score” value is reported as 0.113. GTCCCCGA was tested, and the “PBM E-score” value was 0.217. For TCCGGACA, the “PBM E-score” value was 0.456. For CTCCGAGA, the “PBM E-score” value was 0.452. With TAGCATAA the “PBM E-score” value was -0.111. CTCCGGAG was tested, and the “PBM E-score” value was 0.481. With AGGTCCGA the “PBM E-score” value was 0.404. With GATTCGGA the “PBM E-score” value was 0.363. For CTGGGATC, the “PBM E-score” value was -0.101.
